This is an account of results in ChEMBL document CHEMBL1157539, “Thousands of chemical starting points for antimalarial lead identification” (Nature, 2010).

In all, about 13,000 compounds were measured (“IFI”: median about 4, highest 2% from about 17 on). What follows is part of a selection rich in the highest values, with near analogues and random picks from the rest.

The nature of this assay: GSK_TCMDC: Inhibition Frequency Index (IFI). The number of non-kinase HTS assays where a compound showed > 50 % inhibition, expressed as a percentage of the number of such assays in which the compound was tested. Type of assay: functional.
Take `COc1ccc(CNCc2ccc(-c3ccc(-c4nc5cccc(C)c5[nH]4)cc3)cc2)cc1`: the IFI amounted to 13.1%.
With `CNC(=O)c1cnc(Nc2ccc(N3CCN(C)CC3)cc2)nc1Nc1cccc(OC)c1` the figure was 4.48%; with `O=C(NCCCCN1CCC(c2ccc3c(c2OCCN2CCCC2=O)CCCC3)CC1)c1ccc(-c2ccc(C(F)(F)F)cc2)cc1`, 9.65%.
Take `CC(C)(C(=O)Nc1ccc(C2CCC(NCC3CC3)CC2)c(Cl)c1)c1ccc(C(F)(F)F)cc1` (stereo unspecified): the IFI amounted to 25%.
To `Cc1ccc(CCC(C)NCC(O)c2cccc(Cl)c2)cc1` (stereo unspecified) belongs 2.96%; to `CC1CC1C(=O)NC1CCN(CC2(c3ccccc3)CCCCC2)CC1` (stereo unspecified), 6.38%.
On to `NC(=O)c1ccc(C(=O)Nc2cccc(-c3ccc(-c4nc5cc(C(F)(F)F)ccc5[nH]4)cc3)c2)cc1`, for which the IFI is 2.59%.
To `Cc1cccc2nc(-c3cccc(-c4ccc(NC(=O)Nc5cccc(C#N)c5)cc4)c3)[nH]c12` belongs 5%.
With `Fc1ccc2c(NN=Cc3ccc(Cl)cc3)ccnc2c1` the figure was 0.74%.
Take `CC(Cc1ccc(OCCN2CCN(c3cccc(Cl)c3)CC2)cc1)NCC(O)c1cccc(C(F)(F)F)c1` (stereo unspecified): the IFI was found to be 17.2%.
With `CCN(CC)CCn1c(=N)n(CC(O)c2ccc(Cl)c(Cl)c2)c2ccccc21` (stereo unspecified) the figure was 6.52%; with `COc1ccc(CNCc2cccc(-c3ccc(-c4nc5cccc(C)c5[nH]4)s3)c2)cc1`, 10.4%; with `COc1ccc(CC2(c3ccc(F)cc3)N=C(N)N(CCCc3ccc(F)c(F)c3)C2=O)cc1` (stereo unspecified), 20%.
To `Clc1ccc(Nc2nc3ccc(Cl)cc3nc2Nc2ccc(Cl)cc2)cc1` belongs 10.1%; to `CC(C)c1ccc(NC(=O)NCC2CCCN(CCCCCNC(=O)/C=C/c3ccc(Cl)c(Cl)c3)C2)cc1` (stereo unspecified), 12.1%.
The compound `O=C(/C=C/c1ccc(C(F)(F)F)cc1)NCCCCCN1CCCN(C(=O)Nc2ccc(Cl)c(Cl)c2)CC1` yielded an IFI of 20.4%.
With `CC1(C)NC(N)=NC(=N)N1OCCSCc1cc(Cl)sc1Cl` the figure was 4.93%; with `CCOc1c(CNCCCCCCNCc2ccc3ccccc3c2OCC)ccc2ccccc12`, 22%.
To `O=C(/C=C/C=C/c1ccc(Cl)c(Cl)c1)NCCCCCN1CCCC2CCCCC21` (stereo unspecified) belongs 5.19%.
With `Oc1c(C(Nc2nc3ccccc3s2)c2ccc(OC(F)F)cc2)ccc2cccnc12` (stereo unspecified) the figure was 9.4%.
The compound `O=[N+]([O-])c1ccc2nc(Nc3ccc(Cl)c(Cl)c3)c(Nc3ccc(Cl)c(Cl)c3)nc2c1` returned an IFI of 2.86%.
Compound `CC(C)(C)OC(=O)Nc1cccc(-c2csc(NC(=N)N)n2)c1` registered an IFI of 4.08%.
To `O=C(NC1CCN(Cc2cccc(C(F)(F)F)c2)CC1)c1ccc(-c2cccc(C(F)(F)F)c2)s1` belongs 12.7%; to `Cc1ccc(-c2nn3c(O)c4c(nc3c2C)CCCC4)cc1`, 0.88%; to `Oc1ccc(CCNc2nc(NCc3ccccc3-c3cccc(Cl)c3)nc(N3CCNCC3)n2)cc1`, 15.4%.
To `CN(Cc1cccc(F)c1)C1CCN(c2cc(NC(=O)c3ccc(F)cc3)ccn2)CC1` belongs 0%.
